Rows were chosen to be rich in hits. Some 2.2% of all compounds tested hit in one or more screens of this group.
BaF3 parental: parental Ba/F3 viability inhibition as JAK2V617F counter-screen. actives 1.1% (n = 220,000). AID 1486. inhibition, % at 5.6 µM. CellTiter-Glo ATP luminescence;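 active means inhibition above a per-campaign cutoff, the mean inhibition of all tested compounds plus 3 SD, cut at about 27% in these data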;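 further: 0% = DMSO wells and 100% = JAK Inhibitor I control wells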
APP transl inh: APP translation inhibition; AID 1285; inhibition, % at 2 µM; actives 0.82% (n = 190,000); SH-SY5Y APP 5'UTR-luciferase reporter, luminescence;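 active means inhibition above a set limit, derived from the sample mean plus 3 SD, cut at about 45% in these data; inconclusive means one replicate passes the limit while the other fails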
KLF5 inh: inhibitors of KLF5 expression; inhibition, % at 5 µM; DLD-1 KLF5 promoter-luciferase reporter, luminescence; AID 1700; actives 0.23% (n = 290,000);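 active means inhibition above a per-plate limit of that plate's mean compound inhibition plus 3 SD, cut at about 60% in these data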;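 further: 0% = DMSO wells and 100% = LY294002 at 200 µM; higher means less KLF5 promoter-driven luciferase light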
Ba/F3 V617F tox: loss of viability in JAK2V617F-driven Ba/F3 cells. Ba/F3 EpoR-JAK2V617F viability, ATP luminescence. inhibition, % at 5.6 µM. actives 1.1% (n = 220,000). AID 1446;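 active means inhibition above the campaign mean plus 3 SD over all tested compounds, cut at about 24% in these data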;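 further: cytokine-independent growth of Ba/F3 cells driven by EpoR plus mutant JAK2; 0% = DMSO-treated cells and 100% = JAK inhibitor I control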
IEC-6 cytotox: kills IEC-6 intestinal cells in KLF5 counter-screen; IEC-6 cytotoxicity, luminescence viability; inhibition, % at 5 µM; actives 0.78% (n = 290,000); AID 1825;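 further: 0% = plate median of test compound wells and 100% = cytotoxic reference compound wells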
aSyn UTR inh: 5' untranslated region of α-synuclein, MLPCN primary screen | alpha-synuclein 5'UTR reporter, inhibitor activity | inhibition, % (tested at 7.5 µM) | actives 0.82% (n = 300,000); in the data active means inhibition above about 60%; inconclusive means no clear call, values can overlap the other calls;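 further: H4 neuroglioblastoma cells stably carrying SNCA 5'UTR luciferase fusion; 0% = DMSO wells and 100% = positive control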
IEC-6 cytotox cf: confirmation of cytotoxic compounds in rat IEC-6 intestinal epithelial cells. IEC-6 rat intestinal epithelial viability, luminescence. actives 63% (n = 1,900). inhibition, % at 5 µM. shares compounds with IEC-6 cytotox;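 further: 0% = vehicle and 100% = reference cytotoxic drug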
* marks the source's active call; other numbers are inactive results; ? = inconclusive; . = not tested or not shown. Unless noted, no stated cut-off is given here; in the data, active means inhibition above about 22%; inactive means the rest.

SMILES	BaF3 parental	APP transl inh	KLF5 inh	Ba/F3 V617F tox	IEC-6 cytotox	aSyn UTR inh	IEC-6 cytotox cf
CC1CC(C)CN(CCCNC(=O)c2ccc3nc(N4CCCCC4)sc3c2)C1 (centres undefined)	.	.	-114	.	27*	-273	2
NC(=O)[C@@H]1CCCN1Cc1c(C(=O)N2CCc3ccccc3C2)nc2ccc(Cl)cn12	.	.	-34	.	-7	-5	.
O=C(Nc1ccccc1Cl)c1sccc1-c1ccccc1	.	.	-24	.	-7	10	.
COc1cc(NC(=O)C2CCN(c3cnccn3)CC2)cc(OC)c1OC	.	.	-1	.	5	11	.
CC1=C([N+](=O)[O-])C(c2ccccc2)C2=C(N1)c1ccccc1C2=O (centres undefined)	71*	57*	58	77*	47*	113*	56*
Cc1ccc(NC(=O)/C=C/c2ccco2)nc1	82*	89*	30	85*	86*	-63	57*
C=CCn1c(O)c(N=NC(=S)Nc2ccccc2F)c2cc(S(=O)(=O)N3CCOCC3)ccc21	18	24	44	11	30*	78*	17
Cc1cccc(CS(=O)(=O)c2ncc(Cl)c(C(=O)Nc3c(C)cccc3C)n2)c1	.	.	-12	.	35*	35	11
Cc1ccc(CN(C)C(=O)CCc2nc3sc4c(c3c(=O)[nH]2)CCCC4)o1	.	.	-4	.	-2	5	.
Cc1ccc2[nH]c(-c3ccccc3)cc(=O)c2c1	81*	91*	57	86*	88*	89*	57*
CCCCn1c(N)c(N(CCOC)C(=O)c2cccc(-n3cnnn3)c2)c(=O)[nH]c1=O	.	.	.	.	.	4	.
O=C(NC1CCCCC1)C(c1ccccc1)N(C(=O)c1csnn1)C1CC1 (centres undefined)	.	.	-11	.	-7	3	.
COc1cc(OC)cc(-c2oc3cccnc3c2C#CCCO)c1	.	.	-20	.	25*	-4	17
N#C/C(=C(/O)c1ccc(Br)s1)c1nc2ccccc2[nH]1	.	.	8	.	34*	-53	46*
COc1cccc2sc(NN)nc12	2	-26	-18	2	10	-46	.
COc1ccc(N2CCN(C(=O)COC(=O)c3cccc(S(=O)(=O)Nc4cccc(C)c4)c3)CC2)cc1	.	.	.	.	.	-2	.
CCCNc1nc(-c2ccccc2)c(C(=O)OCC)cc1C#N	58*	82*	30	59*	46*	94*	75*
O=C(NCC(=O)N1CCC2(CC1)NCCc1[nH]cnc12)c1cccc(Cl)c1	.	.	-45	.	1	-9	.
CCCCCOc1ccc(Br)cc1/C(C)=N/NC1=NCCN1	73*	94*	38	78*	83*	88*	60*
OC(Cn1cnnc1)c1ccccc1 (centres undefined)	.	.	-15	.	6	4	.
COc1ccc(NC(=O)c2nc(S(=O)(=O)Cc3cccc(C)c3)ncc2Cl)c(OC)c1	.	.	24	.	66*	82*	20
COCCNC(=O)Cc1c(C)c2c(cc(C)c3c(C)coc32)oc1=O	.	.	-52	.	0	-15	.
O=C(O)CSc1cc(NS(=O)(=O)c2ccc(Br)cc2)c2ccccc2c1O	.	.	-52	.	54*	16	-3
COc1ccccc1NC(=O)CSc1nc(=O)n2cc(C)ccc2n1	.	.	.	.	.	7	.
O=C1CCc2cc(S(=O)(=O)Nc3cccc(F)c3)cc3c2N1CC3	.	.	.	.	.	4	.
SMILES	BaF3 parental	APP transl inh	KLF5 inh	Ba/F3 V617F tox	IEC-6 cytotox	aSyn UTR inh	IEC-6 cytotox cf
Cc1cccc(C)c1OCC(O)CNC(C)c1ccccc1 (centres undefined)	.	.	16	.	39*	54	18
COc1ccc(C(=O)CSc2ncnc3nc[nH]c23)cc1	4	.	-32	0	-4	-16	.
N#Cc1ccc(/C=N/N=C(N)N)cc1	6	-15	-17	3	4	-5	.
CC(C)(C)C(=O)NC(=S)NNC(=O)c1ccc(-c2ccccc2)cc1	36*	67*	57	37*	40*	67*	47*
Cc1ccc(N(C)S(=O)(=O)c2ccc(-c3cnc(C4CC4)o3)cc2)cc1	.	.	52	.	76*	84*	55*
N#CCCn1cc(CNC2CCC(O)CC2)c2ccccc21 (centres undefined)	.	.	-5	.	-5	-13	.
NC(N)=N/N=C/c1ccc(Br)cc1	34*	28	10	10	26*	-8	56*
COc1ccccc1NS(=O)(=O)c1cc(NC(=O)Nc2cccc(C)c2)ccc1N1CCCCC1	8	-27	-18	1	-15	-8	.
O=C(NCCCN1CCOCC1)C(=O)N/N=C/c1c(Cl)cccc1Cl	9	-2	-42	5	2	-6	.
COc1ccc(C)cc1NS(=O)(=O)c1ccc(-c2cnc(C3CC3)o2)cc1	.	.	61	.	90*	102*	62*
CCN1/C(=C/c2ccc3cc(C)ccc3[n+]2CC)Sc2ccccc21	106*	81*	41	102*	50*	100*	70*
O=C(Oc1ccccc1-c1nnco1)c1ccc(Cl)cc1	5	-5	-9	4	33*	13	-6
COc1cccc(NC(=O)n2ncc3c(C)cccc32)c1	.	.	-2	.	6	24	.
CCC1N=C(SC)NC(C)=C1C(=O)c1ccccc1 (centres undefined)	7	5	-12	1	3	-8	.
O=S(=O)(/C(=C/c1ccc(C(F)(F)F)cc1)c1nc2ccccc2[nH]1)c1ccccc1	11	60*	-8	42*	53*	-62	48*
Cc1cc(NCc2ccccn2)n2ncc(-c3ccc(Cl)cc3)c2n1	0	.	-14	-2	29*	-97	30*
CC(OC(=O)CCCN=C1NS(=O)(=O)c2ccccc21)C(=O)Nc1ccccc1[N+](=O)[O-] (centres undefined)	.	.	.	.	.	-1	.
COc1ccccc1N1CCN(C(=O)C(=O)c2c[nH]c3ccccc23)CC1	.	.	-7	.	6	11	.
O=S(=O)(CCN1CCOCC1)c1ccc(OC(F)(F)F)cc1	.	.	-19	.	2	-2	.
C/C(=N\NC(=O)COc1ccccc1-c1ccccc1)c1ccc(O)cc1O	-11	.	50	4	74*	51	42*
O=C(Nc1cccc2cccnc12)c1ccc(Cl)cc1	.	.	-47	.	11	-76	.
CCOC(=O)C(C)Oc1cccc2c(=O)n(CC(=O)NCCc3ccccc3)ccc12 (centres undefined)	4	.	6	2	-1	-17	.
CCOC(=O)c1sc(NC(=O)CCc2ccccc2)nc1C	.	.	46	.	54*	-146	22*
O=C1CCCC(=NCc2ccco2)C1	-1	20	-7	-2	2	10	.
CC(=O)O[C@H](CC(=O)O)C[N+](C)(C)C	.	.	.	.	.	7	.
Cc1ccc(-n2nc3c(N4CCC(C(=O)NCCc5ccccc5C)CC4)nnc(C)c3c2C)cc1	.	.	-2	.	23*	72*	34*
